# High-throughput results from PubChem BioAssay.
# Hits are enriched below; roughly 11% of the tested compounds scored in any of these assays.
# HCV inh – blocks hepatitis C virus; Potency, µM (doses to about 41.8 µM), for the others: at the top dose activity change, negative = inhibition, most hits filed as inhibitors; actives 3.4% (n = 340,000); Huh7.5.1 HCVcc-Cre infection, luciferase reporter, 44 h
#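 Seed cells (1,000/well) for 4 h; treat with compound and infect with HCVcc-Cre, moi about 0.5. Incubate 44 h, then detect luciferase activity.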
# Pf growth 96h – P. falciparum growth inhibition at 96 hour, primary screen for plastid delayed-death inhibitors. P. falciparum luciferase reporter growth, 96 h. Potency, µM (series often up to 28.7 µM), inactives show top-dose activity change, negative = inhibition, most hits filed as inhibitors. actives 6.9% (n = 320,000)
#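 Two-generation exposure (96 h) targets delayed-death phenotype. Reporter parasites carrying integrated firefly luciferase, in red cells at 2% hematocrit and 0.05% parasitemia final, kept at 37 C, 5% CO2; luminescence loss indicates inhibition.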
# Pf growth 48h – inhibits P. falciparum growth in the first generation, 48 h; actives 5.9% (n = 310,000); Potency, µM (titrated, usually from 28.7 µM), for inactives: top-dose activity change, negative = inhibition, actives largely listed as inhibitors; P. falciparum luciferase growth in erythrocytes, 48 h
#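 Luciferase-expressing P. falciparum in infected erythrocytes (2% hematocrit, 0.1% parasitemia final) in RPMI 1640/0.5% Albumax were exposed to compound for 48 hours at 37 C, 5% CO2; growth read as luminescence.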
# AMA1-RON2 inh – disrupts binding of P. falciparum AMA1 to RON2; AlphaScreen AMA1-biotinylated RON2 peptide binding; Potency, µM (titrated, usually from 58.2 µM), without a hit: at the highest dose activity change, negative = inhibition, most hits filed as inhibitors; actives 0.2% (n = 360,000);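 further: 0% = vehicle wells and -100% = peptide control; nearly all actives have a fitted effect of over 45% in size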
#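 AMA1 (3D7) with his tag at 25 nM final met compounds first, then biotinylated RON2 peptide at 25 nM; detection used donor plus acceptor beads, 10 µg/mL apiece, read by AlphaScreen after 30 min at room temperature.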
# The depositor's hits bear a star; ? = inconclusive; nt = not tested or not shown; ! = repeats disagree; [ ] = dose if it differs, or a comment. The call rests on the fitted dose curve; in most records, active means well fitted curve in the direction sought with a large enough effect; inconclusive means small, poorly fitted or top-dose-only effect, or another doubt; inactive means no such curve, though single readings can be large; an effect the other way counts as inactive or inconclusive. Unless noted, on the % scale 0 is the no-effect control and ±100 the full control effect; potency means the concentration at half of the fitted maximal effect.
SMILES,HCV inh,Pf growth 96h,Pf growth 48h,AMA1-RON2 inh
Cc1nc(N2CCCCCC2)c2ccccc2n1,10µM*,?,-21.0%,5.3%
COc1cc(/C=C/C(=O)N(C)CC(=O)Nc2ccccc2SC)cc(OC)c1OC,-21.3%,nt,nt,2.5%[11.6 µM]
CC(C)N(C(=O)CSc1ccc(S(=O)(=O)N2CCCCC2)cn1)c1ccccc1,?,?,8.28µM*,-12.5%
O=C(CCN1CCN(c2ccccc2)CC1)N/N=C/c1ccc(O)c(O)c1O,?,29.3%,5.7%,?
COc1ccc(OC)c(N(CC(=O)NCCSCc2ccco2)S(=O)(=O)c2ccccc2)c1,-5.6%,?,?,-15.1%
CC(C)(CO)NCc1cc(Br)ccc1OCc1ccccc1,8.1%,nt,10.4µM*,-7.4%
NS(=O)(=O)c1ccc(NC(=S)N2CCN(S(=O)(=O)c3ccc(F)cc3)CC2)cc1,0.4%,-1.8%,?,nt
C#CCOCCOCCOCCNc1nc(N2CCOCC2)nc(N2CCN(C(=O)CCCCCCCCCCNC(=O)[C@H](CO)n3cc(CCCCCN)nn3)CC2)n1,0.8%,0.828µM*,0.329µM*,-1.8%
O=C(C1CCN(S(=O)(=O)N2CCC3(CC2)OCCO3)CC1)N1CCc2ccccc2C1,-9.9%,5.22µM*,nt,-9.6%
CCOC(=O)CNC(=O)C12CC3CC(C1)CC(c1ccc(C)cc1)(C3)C2,7.8%,5.2%,0.0%,2.1%
C[C@]12c3[nH]c4ccccc4c3CCN1C(=O)C(CC(=O)NCC13CC4CC(CC(C4)C1)C3)C[C@@H]2C(=O)N1CCCCC1 (some centres undefined),1.4%,nt,nt,-7.4%
CCn1c(SCCOc2ccc(Cl)cc2)nnc1-c1cccs1,-19.2%,9.28µM*,?,2.7%
CN1CCN(S(=O)(=O)c2ccc(NC(=O)Nc3cccc(Cl)c3)cc2)CC1,7.94µM*!,1.8%,2.94µM*,-13.0%
c1ccc(-c2nnc(CSc3ccc4c(c3)OCCO4)o2)cc1,-23.1%,14.4%,-9.8%,-2.5%
CCOc1ccc(CCNC(=O)CCn2nc(C)c3c(C)n(-c4ccccc4)nc3c2=O)cc1,?,2.1%,?,-0.3%
O=[N+]([O-])c1ccc(N2CCCCC2)cc1NCCOc1ccccc1,10.7%,13.1µM*,24.7%,?
O=C(NC(=S)NNC(=O)c1ccc(Cl)cc1Cl)c1cccnc1,14.1%,?,0.4%,61.8%
O=C(CC(=O)c1ccccc1)Nc1cccnc1Cl,7.9%,-3.5%,95.3%,22.9%
COc1ccc2c(c1)C(=O)N(c1ccccc1OC)C(=O)C2(C)C,-16.8%,46.0%,nt,11.8%
CC(C)S(=O)(=O)c1csc(NC(=O)Nc2ccc(Cl)cc2)c1,-14.0%,10.4µM*,?,-0.2%
CC(C)OCCCn1c(SCC(=O)Nc2ccccc2C(F)(F)F)nc2nccnc2c1=O,6.2%,43.0%,10.8%,-12.0%
Cc1cccnc1NC(=O)c1nn(C)c2c1CS(=O)(=O)c1ccccc1-2,13.5%,2.4%,7.4%,2.2%
COc1ccc(S(=O)(=O)N=N/C=C2\C=CC=CN2O)cc1OC,nt,nt,nt,0.0%
Cc1ccc(C)c(OCCn2cc(/C=C(\C#N)C(=O)NCc3ccco3)c3ccccc32)c1,-18.8%,-0.3%,9.28µM*,42.2%
COc1ccc(S(=O)(=O)N2c3ccccc3OCC2C(C)(C)C)cc1 (centres undefined),12.6%,14.7µM*,11.7µM*,-17.2%
SMILES,HCV inh,Pf growth 96h,Pf growth 48h,AMA1-RON2 inh
CN(Cc1ccccc1)C1=CC(=[N+]2CCCCC2)CC(C)(C)C1,2.82µM*,0.329µM*,0.37µM*,0.0%
O=C(NCc1ccc(F)cc1)c1cc2sccc2n1Cc1ccc(F)cc1,?,10.4µM*,?,nt
Cc1ccccc1C(=O)OCCN(C)Cc1ccccc1,-1.6%,24.9%,20.6%,?
Cc1cc2ncn(/N=C/c3ccc([N+](=O)[O-])o3)c2cc1C,11.2µM*,4.65µM*,?,0.0%
Cc1cc(C)c(S(=O)(=O)N2CCN(S(=O)(=O)N3CCOCC3)CC2)c(C)c1,?,2.33µM*,-5.0%,-0.4%
Cc1nc(-c2ccccc2)[nH]c(=O)c1Oc1ccc(Cl)cc1Cl,-20.4%,-22.4%,0.0%,19.0%
Cc1ccc(-n2c(=O)[nH]c3c(C(N)=O)nc(CC(C)C)nc32)cc1,?,1.65µM*,?,19.3%
CC[C@]1(c2ccccc2OC)ON(c2ccccc2C(F)(F)F)C1=O,?,0.415µM*,0.522µM*,35.7%
O=C(CC[C@H]1O[C@@H](n2cnc3c(NC(=O)c4ccccc4)ncnc32)[C@H](O)[C@@H]1O)NCCc1cc2ccccc2[nH]1,nt,nt,nt,0.0%
C=CCOC(=O)C1=C(C)NC(SCC(=O)Nc2nccs2)=C(C#N)C1c1cccs1 (centres undefined),?,4.15µM*,4.65µM*,28.9%
c1ccc(-c2cc(-c3nnc4n3N=C(c3ccc5ccccc5c3)CS4)[nH]n2)cc1,9.2%,?,11.7µM*,-0.7%
CCCCCSc1cc(OC)c(CCN)cc1OC,?,?,?,-29.6%
Cc1ccc(NC(=O)C2Cc3ccccc3CN2C(=O)c2ccco2)cc1S(=O)(=O)N(C)C (centres undefined),-6.4%,-10.0%,-13.6%,-13.2%
Cc1ccc(NC(=O)ON=C2CCCC2)cc1,3.3%,19.9%,4.65µM*,9.3%
O=C(Oc1c(CN2CCOCC2)cc(Cl)c2cccnc12)c1ccc(F)cc1,10µM*,7.3%,4.65µM*,-88.4%
O=S(=O)(NCCC1=CCCCC1)c1cccc2nsnc12,3.7%,57.2%,3.7µM*,-7.8%
CC(=O)Nc1ccc(NC(=O)c2cc(-c3ccc(F)cc3C)n[nH]2)cc1,nt,nt,nt,-0.2%
CCn1c(SCC(=O)c2ccc(Cl)cc2)nnc1-c1ccoc1C,?,14.7µM*,?,-6.9%
C=CCN1CC(C(=O)N(CCCN(C)C)C(=O)NCC)CC2c3cccc4[nH]cc(c34)CC21 (centres undefined),nt,10.7µM*,19µM*,nt
Cc1c(C#N)c2ccccc2n1CC(=O)NCC1CCCO1 (centres undefined),0.0%,?,-13.1%,-1.1%
Cc1ccc2[nH]c(C(=O)NN=C3CCCCC3)c(-c3ccccc3)c2c1,-0.2%,9.28µM*,?,66.8%
COCCCN(C(=O)CCOc1ccc(C(C)(C)C)cc1)c1c(N)n(Cc2ccccc2)c(=O)[nH]c1=O,-21.8%,?,13.1µM*,0.1%
CCCOc1ccccc1-n1sc2c(c1=S)-c1cc(OC)cc3c1N(C(=O)C3=O)C2(C)C,12.6µM*,?,nt,2.82µM*
Cc1cc(C)cc(NC(=O)C2CCN(S(C)(=O)=O)CC2)c1,19.3%,?,-4.4%,2.4%
CCOc1nc(SCCOc2ccccc2)nc(N(C)C)n1,11.2µM*,13.2%,-25.3%,12.0%
CC(C)[C@@H]1NC(=O)c2cc([N+](=O)[O-])cc(I)c2NCC[C@@H](C(N)=O)NC(=O)[C@H](CO)NC1=O,1.6%[8.37 µM],-12.8%,0.4%,nt
CC(C)C(=O)NC(c1cccs1)c1cc([N+](=O)[O-])c2cccnc2c1O (centres undefined),?,2.0%,?,18.4%
CCCCCc1c(C)nc(N2CCc3ccccc32)[nH]c1=O,9.7%,-17.3%,9.28µM*,8.0%
COc1cccc(CN(C)C(=O)Cc2c[nH]c3ccccc23)c1,-5.8%,-0.2%,1.2%,5.4%
